From PubChem BioAssay
PKM2 act = PKM2 (human) enzyme activation; P14618; hit rate 0.34% among 260,000; Potency, µM (series often up to 57.5 µM), for the others: at the top dose activation, most hits filed as activators; purified PKM2, Kinase-Glo ATP luminescence, activation; response scale: 0% is enzyme alone, no compound; further: on the % scale 0 is the no-effect control and ±100 the full control effect; nearly all actives have a fitted effect of over 55% in size
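hPK-M2, >95% pure; 0.1 mM ADP / 0.5 mM PEP final; imidazole pH7.2 buffer w/ 7 mM MgCl2, 50 mM KCl; 1 h RT; Kinase-Glo lum. Intermediate enzyme activity for dual inhibitor/activator qHTS.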
GLS inhibitor = blocks human kidney-isoform glutaminase activity | hit rate 0.21% among 410,000 | Potency, µM (titrated, usually from 45.5 µM), without a hit: at the highest dose activity change, negative = inhibition, usual class: inhibitors | O94925 | GLS enzymatic activity, qHTS titration; further: on the % scale 0 is the no-effect control and ±100 the full control effect
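Two-point fluorescence kinetic (t0, 30 min RT) for hKGA; glutamate detected via glutamate oxidase–HRP–Amplex Red. Substrate: 1 mM L-glutamine solution; buffer 45 mM KH2PO4, pH 8.2.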
VDR inhibitor = blocks the human vitamin D receptor | hit rate 0.93% among 400,000 | VDR-SRC2-3 peptide fluorescence polarization, 2 h | Potency, µM, for inactives: max response, negative = inhibition, most hits filed as inhibitors | AID 504847 | P11473; further: on the % scale 0 is the no-effect control and ±100 the full control effect
Target sequence (P11473 whole entry, looked up): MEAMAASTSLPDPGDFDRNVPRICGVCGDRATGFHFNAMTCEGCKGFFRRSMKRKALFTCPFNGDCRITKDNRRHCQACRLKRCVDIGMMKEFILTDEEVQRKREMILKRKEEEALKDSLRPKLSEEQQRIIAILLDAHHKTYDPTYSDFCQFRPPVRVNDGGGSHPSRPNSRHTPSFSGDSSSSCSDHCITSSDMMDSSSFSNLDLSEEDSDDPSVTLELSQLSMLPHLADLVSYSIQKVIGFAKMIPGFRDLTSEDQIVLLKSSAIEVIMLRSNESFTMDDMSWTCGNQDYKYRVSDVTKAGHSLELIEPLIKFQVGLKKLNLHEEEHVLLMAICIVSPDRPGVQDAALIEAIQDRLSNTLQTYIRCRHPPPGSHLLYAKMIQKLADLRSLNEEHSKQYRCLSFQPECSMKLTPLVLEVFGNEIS
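The screen uses fluorescence polarization to detect compounds that interfere with recruitment of the SRC2-3 coactivator peptide to VDR; plates are read after 2 h at room temperature.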
Mito fusion act = blocks mitochondrial division or promotes mitochondrial fusion; S. cerevisiae fusion-defective mutant growth rescue, CellTiterGlo 48 h; Potency, µM (highest dose often 46.1 µM), for inactives: at the top dose growth rescue (activation), most hits filed as activators; hit rate 0.23% among 320,000; AID 485298; further: % of control where 0% means no effect; nearly all actives have a fitted effect of over 45% in size
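Growth-rescue viability read-out: after 48 h at the non-permissive 37C in glycerol/ethanol YPEG, yeast mitochondrial fusion mutants are measured by CellTiterGlo luminescence; compounds (23 nl pinned per well) restoring growth score as division inhibitors or fusion activators.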
KAT2A inh = blocks human GCN5L2 histone acetyltransferase. Potency, µM (highest dose often 58.9 µM), for inactives: at the top dose activity change, negative = inhibition, usual class: inhibitors. hit rate 0.21% among 390,000. GCN5L2 HAT assay, ThioGlo1 CoA-SH fluorescence. Q92830; further: on the % scale 0 is the no-effect control and ±100 the full control effect
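ThioGlo1-coupled HAT assay: 20nM GCN5L2, 70uM acetyl-CoA, 75uM H3(1-25) peptide, pH 7.5. Fluorescence read at 340/540nm at start and after 20 min at room temperature.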
PLK1 PBD inh = PLK1 (human) polo-box domain binding inhibition. P53350. Plk1 PBD binding of FITC phosphopeptide, fluorescence polarization. Potency, µM, without a hit: max response, negative = inhibition, hits mostly inhibitors. hit rate 2.8% among 360,000. AID 720504; further: series mostly up to about 57 µM; on the % scale 0 is the no-effect control and ±100 the full control effect; nearly all actives have a fitted effect of over 65% in size
Numbers without * were called inactive; ? = inconclusive; . = no result shown; ! = a repeat was not active; [ ] = dose if it differs, or a comment. An excerpt weighted towards active compounds, which were near 3.4% of everything screened. The call rests on the fitted dose curve; in most records, active means well fitted curve in the direction sought with a large enough effect; inconclusive means small, poorly fitted or top-dose-only effect, or another doubt; inactive means no such curve, though single readings can be large; an effect the other way counts as inactive or inconclusive. Potency means the concentration at half of the fitted maximal effect.

SMILES	PKM2 act	GLS inhibitor	VDR inhibitor	Mito fusion act	KAT2A inh	PLK1 PBD inh
CC(C)c1ccc(N2C(=O)NC(=O)/C(=C/c3cnc(-c4ccccc4)nc3)C2=O)cc1	1%	4%	35µM*	3%	27%	12µM*
CCOc1ccc(-c2nc3ccc(-c4nc5ccc(N6CCN(C)CC6)cc5[nH]4)cc3[nH]2)cc1	.	.	112%	.	11µM*	.
CC1O[C@@H](O[C@@H]2C(O)C[C@H](O[C@@H]3C(O)C[C@@H](OC4CC[C@@]5(C)C6CC[C@]7(C)C(C8=CC(=O)OC8)CC[C@@]7(O)C6CC[C@@H]5C4)OC3C)OC2C)CC(O)[C@H]1O (some centres undefined)	.	.	1%	.	-16%	.
CCOC(=O)Cn1cc(C=C2C(=O)N(C)C(=O)N(C)C2=O)c2ccccc21	.	0%	-3%	0%	-24%	?
CCOC(=O)[C@]12Cc3cc(Cl)ccc3[C@H]1N(C)C(=O)c1cc(OC)ccc12	.	?	.	.	.	11µM*
CCc1ccc(N2C(=O)NC(=O)/C(=C\c3cccn3CCOc3ccc(C(C)C)cc3)C2=O)cc1	25%	2%	?	7%	-13%	-7%
Cc1ccc2c(c1)C1(CCN(CCc3nc(-c4ccccc4)oc3C)CC1)OC(=O)N2	.	.	10%	.	-24%	.
CN(C)C(CSC(N)=O)CSC(N)=O	.	.	?	.	-8%	.
COC(=O)C12CC3=CCC4C(=O)N(c5ccccc5)C(=O)C4C3Cc3ccccc3[C@@H]1CNC2=O (some centres undefined)	.	.	11%	.	.	.
CN1C(=O)C(=Cc2cn(CC#N)c3ccccc23)C(=O)N(C)C1=O	.	7%	-16%	2%	-15%	1.2µM*
COc1cc2c(cc1O)C(CCc1ccc(Cl)cc1)N(C)CC2 (centres undefined)	1%	.	.	.	.	.
CCCSc1cc(OC)c(CCN)cc1OC	.	-2%[99.4 µM]	.	.	.	.
Nn1c(COc2ccc(Cl)cc2)n[nH]c1=S	?	2%	-1%	-4%	-6%	?
CCCCC[C@@H](/C=C/C=C\CCCCCCCCCC(=O)O)OO	.	.	-12%	.	.	.
O=C1NC(=O)N(c2ccc3c(c2)OCO3)C(=O)/C1=C/c1cccs1	11µM*	19%	79µM*	-26%	-2%	2.1µM*
Cc1cc(/C=C2\C(=O)NC(=O)N(Cc3ccccc3)C2=O)c(C)n1-c1ccc(Cl)c(C(=O)O)c1	-5%	10µM*	-1%	-5%	?	6µM*
Nc1ccc2c3c(cccc13)-c1ccccc1-2	.	?	-15%	.	.	9.5µM*
Oc1c(Cl)cccc1Cc1cc(Cl)cc(Cl)c1O	.	17%	-15%	.	.	27µM*
Cc1cc(/C=C2\C(=O)NC(=O)N(c3cccc(F)c3)C2=O)c(C)n1-c1ccc(C(=O)O)c(Cl)c1	1%[11.5 µM]	?	10%	3%	-23%	-21%
NC(=O)c1cn(C2CCCCC2)c2ccccc2c1=O	.	-5%	-1%	15%	-13%	-4%
Cc1c(C=C2C(=O)NC(=O)NC2=O)c(=O)n(-c2ccccc2)n1C	0%	3%	4%	0%	-2%	?
O=[N+]([O-])/C=C/c1ccc2c(c1)OCO2	.	.	7.1µM*	-58%	-30%	.
COc1cc(CC(C)N)cc2c1OCO2 (centres undefined)	.	2%[99.4 µM]	.	.	.	.
O=C1C=CC(=O)C(Cl)=C1	.	.	25µM*	.	16µM*	.
CCc1ccc(N2C(=O)NC(=O)/C(=C/c3ccsc3)C2=O)cc1	?	.	.	1%	-3%	.
SMILES	PKM2 act	GLS inhibitor	VDR inhibitor	Mito fusion act	KAT2A inh	PLK1 PBD inh
O=c1c2ccccc2nc(/C=C\c2ccccc2[N+](=O)[O-])n1-c1ccccc1O	8%	1%	-4%	2%	-3%	2%
CC(=O)Oc1ccc(Cl)c2cccnc12	.	.	4%	.	-9%	.
Cc1ccc(-c2csc(NC(CO)c3nc4ccccc4n3CCOCCO)n2)cc1 (centres undefined)	.	9%	-12%	.	.	21µM*
C[C@H](NC(=O)[C@@H](N)Cc1ccc(O)cc1)C(=O)NCC(=O)N(C)[C@@H](Cc1ccccc1)C(=O)NCCO	.	.	-2%	.	-18%	.
CN1C(=O)C(=Cc2cn(CC(=O)N3CCCCC3)c3ccccc23)C(=O)N(C)C1=O	-4%	-5%	-11%	-2%	0%	13µM*
CCCN1CCc2cccc3c2[C@H]1Cc1ccc(O)c(O)c1-3	.	?	7.9µM*!	?	-13%	-11%
CN(C)C1C(=O)C(C(N)=O)=C(O)[C@@]2(O)C(=O)C3=C(O)c4c(O)ccc(Cl)c4[C@](C)(O)C3CC12 (some centres undefined)	.	.	?	.	-26%	.
O=c1[nH]c(=O)n(Cc2ccco2)c(O)c1C=NCc1cccs1	28µM*	-9%	-12%	2%	.	-9%
Cc1ccc(OCCn2cccc2/C=C2/C(=O)NC(=O)N(Cc3ccco3)C2=O)cc1	9%	-12%	-12%	-1%	-12%	2.7µM*
O=C1OC(c2ccc(O)c(S(=O)(=O)O)c2)(c2ccc(O)c(S(=O)(=O)O)c2)c2c(Br)c(Br)c(Br)c(Br)c21	.	49%	35µM*	.	28µM*	.
O[N+]1=CC=CCC1=S.On1ccccc1=S.[Zn]	.	.	45µM*	.	10%	.
C=CCN1C(=O)NC(=O)/C(=C/c2ccc(OC)c(COc3ccc(NC(C)=O)cc3)c2)C1=O	-1%	-2%	79µM*	-2%	0%	11µM*
CN1CCN(c2ccc(/C=C3\C(=O)NC(=S)N(c4cccc(Br)c4)C3=O)o2)CC1	2%	11µM*	?	3%	-1%	105%
O=C(Nc1ccc(F)cc1)c1c(O)c2c(n(Cc3ccccc3)c1=O)CCCC2	-15%	16%	-11%	3%	-6%	27µM*
CCOc1cc(-c2ccc(N)c(OCC)c2)ccc1N	-9%	?	-30%	2%	-4%	3.4µM*
COC(=O)C1C2c3ccccc3OC1(C)N=c1s/c(=C/c3cnn(C)c3)c(=O)n12 (centres undefined)	-1%	-1%	-1%	13µM*	-14%	-16%
CC1Oc2cc3c(-c4c(O)cc(O)c5c(O)c6c(cc45)OC(C)C(C)C6=O)c(O)cc(O)c3c(O)c2C(=O)C1C (centres undefined)	2%	7.9µM*	79µM*	1%	25µM*	27µM*
Cc1ccc2nc(N3CCN(C)CC3)[nH]c2c1	-5%	26%	6%	5%	-9%	-8%
CCN1CCN(c2cc(N3CCCC3)c([N+](=O)[O-])cc2F)CC1	-5%	14%	-5%	-1%	-3%	-11%
Oc1ccc2c3c1O[C@H]1c4oc5ccccc5c4C[C@]4(O)[C@H](C2)N(CC2CC2)CC[C@@]314	.	.	0%	.	-11%	.
CC1=CC[C@@H]2[C@@H](C1)c1c(O)cc(CC#CCCCNS(C)(=O)=O)cc1OC2(C)C	8%	.	.	.	.	.
